Screening data from PubChem.
A selection: hits, their analogues and other compounds. The true share with any hit is near 3.8%.
Sfp inh = qHTS Assay for Inhibitors of Bacillus subtilis Sfp phosphopantetheinyl transferase (PPTase). 4'-phosphopantetheinyl transferase ffp (Bacillus subtilis), Q9F4F7. Biochemical Sfp PPTase activity, qHTS. Potency, µM, for inactives: largest response in the series, negative = inhibition, most hits filed as inhibitors. actives 3.5% (n = 310,000). AID 1490, 2009;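 note: the enzyme is Sfp with the accession as filed and its product quenches rhodamine fluorescence; 0% = enzyme reaction without inhibitor and -100% = no enzyme wells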
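Reaction rates are the 30-min fluorescence difference (ex 525, em 598 nm) in wells containing 15 nM Sfp, 5 uM rhodamine-CoA and 12.5 uM BHQ-2-YbbR at pH 7.6 with 10 mM MgCl2.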
KAT2A inh = qHTS Assay for Inhibitors of GCN5L2; Histone acetyltransferase KAT2A (Homo sapiens), Q92830; Potency, µM (titrated, usually from 58.9 µM), inactives show at the highest dose activity change, negative = inhibition, usual class: inhibitors; GCN5L2 HAT assay, ThioGlo1 CoA-SH fluorescence; AID 504327, 2011; actives 0.21% (n = 390,000)
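Compounds, pin-transferred from DMSO stocks, meet 20nM GCN5L2 for 15 min before the reaction begins with H3(1-25) peptide (75uM) and acetyl-CoA (70uM). Thiol-reactive ThioGlo1 reports CoA release over 20 min at room temperature.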
TrxR1 substrate = qHTS Assay for Substrates of Mammalian Selenoprotein Thioredoxin Reductase 1 (TrxR1): qHTS; Thioredoxin reductase 1, cytoplasmic (Rattus norvegicus), O89049; purified TrxR1 substrate turnover, NADPH consumption readout; Potency, µM (titrated, usually from 114 µM), inactives show top-dose activity change, negative = substrate turnover; actives 0.01% (n = 390,000); AID 588456, 2011; note: nearly all actives have a fitted effect of over 50% in size
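Rat TrxR1, dispensed at 90 nM, was prereduced with 400 uM NADPH (final) for 5 min at ~22 deg C, then incubated with compound 15 min before 400 uM selenite. A first-read NADPH fluorescence drop versus no-compound background flagged substrates.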
GLS inh = qHTS for Inhibitors of Glutaminase (GLS); Glutaminase kidney isoform, mitochondrial (Homo sapiens), O94925; GLS enzymatic activity, qHTS titration; Potency, µM (series often up to 45.5 µM), without a hit: at the top dose activity change, negative = inhibition, hits mostly inhibitors; actives 0.21% (n = 410,000); AID 624170, 2012
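Human kidney-isoform GLS in 45 mM KH2PO4 pH 8.2, 0.02% Tween-20, with compound, started with 1mM L-Glutamine (added stock). Glutamate oxidase/HRP/Amplex red coupled fluorescence read at start and after 30 min at RT.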
TrxR1 inh = qHTS Assay for Inhibitors of Mammalian Selenoprotein Thioredoxin Reductase 1 (TrxR1): qHTS. actives 1% (n = 390,000). Potency, µM (titrated, usually from 114 µM), inactives show at the top dose activity change, negative = inhibition, hits mostly inhibitors. recombinant rTrxR1, NADPH fluorescence consumption, selenite substrate. Thioredoxin reductase 1, cytoplasmic (Rattus norvegicus), O89049; note: nearly all actives have a fitted effect of over 65% in size
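Rat TrxR1 (90 nM in the dispensed reagent) was pre-reduced with 400 uM NADPH for 5 min at room temperature, then incubated with compound for 15 min. After 400 uM selenite was added, NADPH fluorescence (Ex 340/Em 450 nm) was followed for 8 min.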
VDR inh = Inhibitors of the vitamin D receptor (VDR): qHTS | VDR-SRC2-3 peptide fluorescence polarization, 2 h | Vitamin D3 receptor (Homo sapiens), P11473 | AID 504847, 2011 | actives 0.93% (n = 400,000) | Potency, µM, inactives show max response, negative = inhibition, usual class: inhibitors
Target sequence (P11473 whole entry, looked up): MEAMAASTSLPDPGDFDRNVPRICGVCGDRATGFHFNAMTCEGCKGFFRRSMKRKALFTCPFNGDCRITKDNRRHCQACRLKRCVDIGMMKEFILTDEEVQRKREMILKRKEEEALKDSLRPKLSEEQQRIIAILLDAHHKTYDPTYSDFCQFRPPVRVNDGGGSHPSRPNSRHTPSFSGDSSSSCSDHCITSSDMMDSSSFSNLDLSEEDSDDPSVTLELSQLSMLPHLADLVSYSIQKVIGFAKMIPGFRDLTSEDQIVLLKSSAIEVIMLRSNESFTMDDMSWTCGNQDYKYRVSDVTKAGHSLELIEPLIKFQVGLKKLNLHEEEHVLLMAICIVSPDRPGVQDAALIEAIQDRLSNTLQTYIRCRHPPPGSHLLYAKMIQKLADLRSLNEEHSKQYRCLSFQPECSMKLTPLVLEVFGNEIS
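Two reagent solutions held at 4 deg C in the dark were dispensed, compounds pinned at 23 nl, and the mixture incubated 2 h at room temperature. Read-out: fluorescence polarization of VDR–SRC2-3 peptide binding.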
The depositor's hits bear a star; ? = inconclusive; / = not tested or not shown; ! = not confirmed by another sample; [ ] = another dose, or the depositor's remark. Calls come from the whole dose curve; as a rule, active = well fitted curve in the direction sought with a large enough effect; inconclusive = small, poorly fitted or top-dose-only effect, or another doubt; inactive = no such curve, though single readings can be large; an effect the other way counts as inactive or inconclusive. Unless noted, % is set by controls: 0 for no effect and ±100 for the full control effect; potency is the fitted concentration of half-maximal effect.

SMILES | Sfp inh | KAT2A inh | TrxR1 substrate | GLS inh | TrxR1 inh | VDR inh
CCOC(=O)c1ccc(NC(=O)C2Cc3ccccc3CN2S(=O)(=O)c2ccc(Cl)cc2)cc1 (stereo not drawn) | / | -4% | 3% | 6% | 13% | -1%
CC(=O)c1ccc(Nc2nc(-c3sc(C)nc3C)cs2)cc1 | / | / | / | 9% | / | /
CCOC(=O)c1c(NC(=O)Cc2cccs2)sc2c1CCCC2 | 32µM* | -10% | 6% | 1% | -1% | -11%
COc1cc(-c2nc3ccccn3c2Nc2ccccc2C)ccc1O | / | -13% | 134% | 2% | -5% | -14%
CCOC(=O)C1=C(C)NC(=S)NC1c1ccco1 (stereo not drawn) | 71µM* | -5% | -5% | 21% | 50µM* | ?
COc1ccc(NC(=O)CSC2=C(C#N)C(c3ccco3)C3=C(CCCC3=O)N2)c(OC)c1 (stereo not drawn) | ? | -9% | 3% | 18% | -6% | 2%
Cc1ccc(C)c(NC(=S)N2CCN(c3ccccn3)CC2)c1 | -1% | 2% | 7% | -6% | 29% | -13%
N#CC1=C(S)N(c2ccc(F)cc2)C(c2cccs2)NC1=O (stereo not drawn) | 56µM* | 2% | -5% | -11% | -13%[57.1 µM] | ?
COCCN1CCC(CNCc2cn(-c3cc(C)ccc3C)nc2-c2ccccc2)C1 (stereo not drawn) | 50µM* | -4% | 0% | -6% | -2% | -13%
Cc1cc(C(=O)Nc2sc(C)c(-c3ccc(F)cc3)c2C(N)=O)no1 | -1% | -10% | 47% | 13% | 18% | 1%
COc1ccc(/C=C2/C(=O)ON=C2C)cc1Br | ? | -19% | -2%[57.1 µM] | 14% | -37% | ?
COC(CNC(=O)Cn1nc(Cc2ccncc2)c2ccccc2c1=O)OC | 20% | -15% | -2% | 0% | 12% | -17%
O=C(COc1nc2ccccc2nc1N1CCOCC1)NC1CCCCC1 | 23% | -3% | -2% | 4% | 9% | -20%
CC1=C(/C=C/C(C)=C/C=C/C(C)=C/C(=O)O)C(C)(C)CCC1 | ? | 32µM*! | 8%[57.1 µM] | -4% | 25µM*! | 45µM*!
Brc1ccccc1C1=Nn2c(nnc2-c2ccco2)SC1 | -18% | -7% | 0% | -8% | ? | 5%
CN1CCN(/N=C/c2nc(-c3cccc([N+](=O)[O-])c3)n3ccccc23)CC1 | 79µM* | -4% | -12% | 46% | -2%[57.1 µM] | 4%
COCCSc1nc2c(c(=O)[nH]c(=O)n2C)n1CCCc1ccccc1 | ? | -24% | -2% | -16% | 8% | ?
Cc1ccc(NC(=O)c2cc(-c3ccco3)nc3ccccc23)cc1S(=O)(=O)N1CCOCC1 | -10% | ? | 10%[57.1 µM] | 36% | -46% | 7%
CN(C)c1ncc(C2=C(Cl)C(=O)C(N3CCCC3)=C(Cl)C2=O)s1 | / | / | 1% | 12% | 2.5µM* | 28µM*
Clc1cc(Cl)c(OCC#CI)cc1Cl | 79µM* | 14µM* | / | -26% | / | 2.8µM*
Cc1ccc(CNc2nc(-c3ccco3)nn2S(=O)(=O)c2ccc3ccccc3c2)cc1 | / | -13% | 3% | -14% | 6% | 2%
CC1=C(/C=C/C(C)=C/C=C/C(C)=C/C(=O)Oc2c(C)c(C)c3c(c2C)CC[C@@](C)(CCC[C@H](C)CCC[C@H](C)CCCC(C)C)O3)C(C)(C)CCC1 | 20% | -9% | / | 3% | / | -4%
CC1CCC(C(C)C)C(O)C1 (stereo not drawn) | 14% | -1% | / | -9% | / | -2%
Cc1ccc2[nH]c(=O)c(CNC(C)(C)C)cc2c1 | 5.6µM* | -13% | 26% | 2% | 26% | 14%
CCCCNC(=O)C1CCN(Cc2ccccn2)CC1 | 56µM* | 0% | 1% | -15% | 0% | -13%
SMILES | Sfp inh | KAT2A inh | TrxR1 substrate | GLS inh | TrxR1 inh | VDR inh
Cc1ccc(OCc2nc(-c3ccccn3)no2)cc1 | 11% | -3% | 14% | -1% | 25% | -8%
O=C1NN(c2ccccc2)C(=O)/C1=C\c1ccccc1 | -25% | -11% | -5% | -8% | 28µM* | ?
O=C(O)c1ccc(Cl)c(NC(=O)C2CCN(S(=O)(=O)c3cccs3)CC2)c1 | / | / | / | 0% | / | /
COc1cc2c(C#N)c(N3CCN(C)CC3)nc(N)c2c(N)n1 | 8% | -18% | / | / | / | /
CCC/C=C/c1ccc(CN2C(C(C)C)C(=O)N(Cc3cn(CCOCOC)nn3)CCS2(=O)=O)cc1 (stereo not drawn) | / | / | / | 2% | / | /
Cc1sc(-n2c(C)ccc2C)c(C#N)c1C | 63µM* | 2% | 4% | -12% | 0% | 79µM*
Cc1nn(-c2ccccc2)c(OC(=O)C(C)C)c1Sc1ccccc1 | / | 3% | -4% | 5% | 51% | 71µM*
CC1=CC(=NOC(=O)c2cccc([N+](=O)[O-])c2)C=C(C)C1=O | 5% | -16% | -1% | 26% | 10µM* | ?
CCNC(=O)N1c2ccc(OCC)cc2C(C)=CC1(C)C | ? | -13% | 17% | 73% | -24% | -6%
COc1ccc(/C=C/C(=O)CC(=O)/C=C/c2cccc(O)c2OC)cc1O | 32µM*! | -6% | / | / | / | ?
Cc1ccc(-c2nn(CCC(=O)O)cc2/C=C\C(=O)c2ccc(Br)cc2)cc1 | -3% | 3% | -9% | -11% | -17% | 35µM*
Oc1ccc(C2CNCCc3c2cc(O)c(O)c3Cl)cc1 (stereo not drawn) | 40µM* | -7% | 19%[57.1 µM] | 6% | ? | 2%
O=C(Nc1sc2c(c1C(=O)O)CCCC2)C(=O)N1CCOCC1 | ? | -6% | -1% | 9% | -10% | -12%
O=C(CCNc1cccc(Cl)c1)c1cccs1 | 1% | -12% | 6% | 25% | 10µM* | 1%
CCOC(=O)C1(C)NC(c2ccc(OC)c(OC)c2)C2C(=O)N(c3cccc(C(C)=O)c3)C(=O)C21 (stereo not drawn) | / | / | / | 2% | / | /
CCCc1nc2ccccc2c(NC(=O)CN(CC)CC)c1CC | 56µM* | -4% | -4% | -4% | 10% | -1%
CCOc1ccc(Nc2nc(Cc3nnc(SCC(=O)N(CC)CC)n3C)cs2)cc1 | 32µM* | 0% | -15% | 19% | 11%[57.1 µM] | -11%
